# Compound activity deposited in PubChem BioAssay by National Center for Advancing Translational Sciences (NCATS).
# In the library only some 15% were active in any assay of this set; here they are far more common.
# ELG1 repair inh – blocks ELG1-dependent DNA repair in HEK293T cells; HEK293T ELG1-luciferase reporter, luminescence, 16 h; DNA damage induced by 5-fluorouridine; Potency, µM (series often up to 46.1 µM), without a hit: top-dose activity change, negative = inhibition, most hits filed as inhibitors; hit rate 2.3% among 330,000; further: nearly all actives have a fitted effect of over 55% in size
#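 5-Fluorouridine DNA damage + compound/DMSO, 2,000 cells/well, 16 h, 37 °C/5% CO2. ONE-Glo, 30 min RT, luminescence. Readout = decrease in reporter signal.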
# DT40 TDP1 CPT – DT40-hTDP1 cell growth loss with CPT; chicken DT40 Tdp1-/-;hTDP1 cells + 20 nM CPT, ATP luminescence, 48 h; Potency, µM (top dose mostly 46.2 µM), without a hit: at the highest dose activity change, negative = growth inhibition, hits mostly inhibitors; hit rate 12% among 420,000; AID 686979; further: nearly all actives have a fitted effect of over 55% in size
#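 Chicken DT40 Tdp1-/- cells stably complemented with human TDP1 were seeded at 400 cells/well in medium containing 20 nM camptothecin, exposed to pin-transferred compounds, and grown at 37 °C for at least 48 hr. Viability was read as ATP luminescence.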
# ALOX12 inh – ALOX12 (human) lipoxygenase inhibition; purified 12hLO, xylenol orange hydroperoxide absorbance; AID 1671190; P18054; hit rate 1.1% among 580,000; Potency, µM (titrated, usually from 108 µM), inactives show at the highest dose activity change, negative = inhibition, usual class: inhibitors
# Target sequence (P18054 whole entry, looked up): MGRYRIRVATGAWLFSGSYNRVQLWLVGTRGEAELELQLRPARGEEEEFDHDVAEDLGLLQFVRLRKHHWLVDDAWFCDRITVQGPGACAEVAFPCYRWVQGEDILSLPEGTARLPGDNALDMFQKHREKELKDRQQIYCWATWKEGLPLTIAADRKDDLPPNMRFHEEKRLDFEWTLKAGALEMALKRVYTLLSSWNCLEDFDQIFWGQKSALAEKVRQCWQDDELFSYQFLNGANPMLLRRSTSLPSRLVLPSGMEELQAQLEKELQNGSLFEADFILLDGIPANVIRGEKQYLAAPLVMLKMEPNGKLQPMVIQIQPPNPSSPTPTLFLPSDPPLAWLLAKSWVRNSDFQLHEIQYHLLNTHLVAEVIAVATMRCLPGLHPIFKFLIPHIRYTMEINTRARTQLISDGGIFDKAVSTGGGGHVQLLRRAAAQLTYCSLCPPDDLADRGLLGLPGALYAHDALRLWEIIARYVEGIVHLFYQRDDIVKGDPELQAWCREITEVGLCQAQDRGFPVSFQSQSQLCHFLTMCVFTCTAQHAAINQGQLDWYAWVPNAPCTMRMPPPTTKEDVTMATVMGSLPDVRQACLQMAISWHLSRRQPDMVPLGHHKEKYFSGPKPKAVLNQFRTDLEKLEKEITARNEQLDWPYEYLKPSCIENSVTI
#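 Purified human 12hLO (150 nM final) in 25 mM Hepes, 0.01% Triton X-100, pH 7.0 was preincubated 15 min at room temperature with compound. Then 40 uM arachidonic acid was added, 30 min. Hydroperoxide was read by Fe-XO absorbance ratio 573/405 nm.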
# TDP1 cell noCPT – qHTS for Inhibitors of human tyrosyl-DNA phosphodiesterase 1 (TDP1): qHTS in cells in absence of CPT; DT40 Tdp1-/- hTDP1 cells, no CPT, ATP luminescence, 48 h; Potency, µM (titrated, usually from 46.2 µM), inactives show at the top dose activity change, negative = growth inhibition, actives largely listed as inhibitors; hit rate 15% among 420,000; AID 686978, 2013; further: nearly all actives have a fitted effect of over 55% in size
#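 Camptothecin absent (DMSO only). Human TDP1-complemented DT40 knockout cells, 400 cells/well, 37 °C for minimum 48 hr; ATP measured via CellTiter-Glo, 30 min dark incubation, luminescence.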
# VP16 counter – inhibits Gal4-VP16 luciferase reporter, ROR gamma counter-screen; Drosophila S2 Gal4-VP16 UAS-luciferase, luminescence, 20 h; Potency, µM (top dose mostly 53.6 µM), for inactives: at the top dose activity, negative = inhibition, hits mostly inhibitors; hit rate 3.5% among 310,000;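 further: Gal4-VP16 expression switched on by copper sulfate through the metallothionein promoter; nearly all actives have a fitted effect of over 50% in size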
# RORg inh – ROR gamma (mouse) transcription inhibition; P51450; Drosophila S2 Gal4-RORgamma UAS-luciferase reporter, 20 h; Potency, µM (top dose mostly 53.6 µM), for inactives: at the highest dose activity change, negative = inhibition, most hits filed as inhibitors; hit rate 5.4% among 310,000; further: nearly all actives have a fitted effect of over 60% in size
#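 ROR gamma transcriptional activity was tracked as Gal4-UAS luciferase output in stably transfected Drosophila Schneider cells, with compound added 1 hr before 700 uM copper sulfate induction and a 20 hr ambient-temperature incubation.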
# Active calls of the source: *; ? = inconclusive; . = no result given; [ ] = dose if it differs, or a comment. The call rests on the fitted dose curve; in most records, active means well fitted curve in the direction sought with a large enough effect; inconclusive means small, poorly fitted or top-dose-only effect, or another doubt; inactive means no such curve, though single readings can be large; an effect the other way counts as inactive or inconclusive. On the % scale 0 is the no-effect control and ±100 the full control effect; potency means the concentration at half of the fitted maximal effect.
SMILES,ELG1 repair inh,DT40 TDP1 CPT,ALOX12 inh,TDP1 cell noCPT,VP16 counter,RORg inh
Cc1cccc(N2CCN(C(=O)C3CCN(S(=O)(=O)c4c(C)noc4/C=C/c4ccccc4F)CC3)CC2)c1C,.,-23.2%,-14.7%,?,.,.
CCCCn1nnnc1C(c1cc2ccccc2o1)N1CCN(C(=O)OC(C)(C)C)CC1 (stereo not drawn),.,?,-7.8%,?,.,.
CCOC(=O)C1=C(C)N=c2sc(=Cc3cc(Cl)c(OCC(=O)O)c(OC)c3)c(=O)n2C1c1ccccc1Cl (stereo not drawn),.,?,?,20.6µM*,.,.
Cc1cc(C)nc(NC(=S)Nc2cccc(Cl)c2Cl)c1,-16.3%,-16.4%,-28.6%,-23.4%,1.78µM*,0.398µM*
NC(=O)c1cccc(CN2CCC3(C2)CN(C(=O)C2CCCC2)c2ccccc2CO3)c1 (stereo not drawn),.,.,5.4%[6.33 µM],.,.,.
COc1cc(NC(=O)COc2cc(O)c3c(c2)OC(C)(C)CC3=O)cc(OC)c1OC,10.3µM*,0.461µM*,0.7%,0.259µM*,2.51µM*,?
COCC(=O)Nc1ccc(N2CCOCC2)c(S(=O)(=O)Nc2ccccc2OC)c1,12.6%,-18.8%,?,?,.,.
[O-]/[N+](=C\c1ccco1)c1ccc(Cl)cc1,?,?,37.4%,?,-25.7%,8.3%
OCCOCCn1c(-c2ccccc2)nc(=S)c2c1CCCC2,4.7%,-0.6%,39.8µM*,-7.2%,0.7%,-21.1%
CC(C)(C)c1cc(N=Cc2ccccc2O)cc(C(C)(C)C)c1O,.,.,121.4%,.,.,.
Cc1ccc(-c2nc(NC(=O)CSc3cc(C)c4ccccc4n3)ns2)cc1,9.3%,13µM*,4.4%,16.4µM*,0.6%,-20.7%
C=CCN1CCN(C(=O)CCC[C@H]2NC[C@@H]3C[C@H]2CN(Cc2ccccc2)C3)CC1,.,.,5.62µM*,.,.,.
COc1cccc(/C=N/Nc2ccnc(=O)[nH]2)c1O,-10.9%,0.0231µM*,15.7%,0.0651µM*,8.91µM*,3.98µM*
COc1ccc(Cn2c(=O)c3oc4ccccc4c3n(Cc3ccc(Cl)cc3)c2=O)cc1,.,0.2%,-20.1%,-0.3%,.,.
COc1ccc(-c2csc3nc(-c4ccc(F)cc4)oc(=O)c23)cc1,.,4.4%,-12.3%,-23.4%,.,.
CC(C)(C)CC(=O)N1CCC(c2nc3c(nnn3Cc3c(F)cccc3Cl)c(=O)[nH]2)CC1,16.4µM*,16.4µM*,53.2%,?,-13.9%,7.3%
CNC(=S)N1N=C(c2ccc(C)cc2)CC1c1cc(OC)ccc1OC (stereo not drawn),-5.0%,?,-12.5%,9.2µM*,-21.6%,12.6µM*
Cc1cc(/C=C2\C(=N)N3N=C(CC(=O)N4CCOCC4)SC3=NC2=O)c(C)n1Cc1ccccc1,7.4%,1.4%,397.9%,10.4%,-9.2%,-1.3%
Cc1c(C(=O)Nc2cccc(C(F)(F)F)c2)oc2ccc(S(=O)(=O)N(C)C3CCCCC3)cc12,.,11.6µM*,0.0%,13µM*,.,.
N#Cc1c(N)nc2c(c1-c1ccc(Cl)cc1Cl)CCCC2,.,.,-4.6%,.,.,.
Cc1cc(C)n(-c2cc(N3CCN(C(=O)c4cccc(F)c4)CC3)ccc2[N+](=O)[O-])n1,20.6µM*,-18.9%,-21.2%,-22.6%,-2.1%,?
Cc1ccc(NC(=O)c2cccc(Cl)c2)nc1,?,-25.4%,-13.7%,-26.3%,-3.4%,20.3%[10 µM]
CC(=O)N1CCN(c2ccc(NC(=O)C(C)Oc3ccc(Cl)cc3Cl)cc2)CC1 (stereo not drawn),?,?,0.0%,20.6µM*,-8.0%,36.5%
Cc1ccc2c(C(=O)N3CCCCCC3)cc(NC(=O)C3CC3)cc2n1,.,.,9.8%,.,.,.
Cc1nn(CC(=O)N/N=C/c2cccs2)c(C)c1[N+](=O)[O-],3.0%,2.8%,49.4%,-27.9%,-27.2%,?
SMILES,ELG1 repair inh,DT40 TDP1 CPT,ALOX12 inh,TDP1 cell noCPT,VP16 counter,RORg inh
COc1ccc(C(=O)N2c3nc(-c4ccco4)nn3C3(CCCCC3)[C@@H]3CCCC[C@@H]32)cc1OC,.,16.4µM*,-25.7%,?,.,.
COC(=O)CCC(=O)OC1(C)C(=O)C=C2C=C(c3ccc(C#N)cc3)OC=C2C1=O (stereo not drawn),.,.,.,.,4.8%,0.1%
C=CCNc1nc(-c2ccc(O)c(C(N)=O)c2)cs1,?,13µM*,-118.6%,18.4µM*,10.3%,?
CCOC(=O)c1cnc2c(C)cccc2c1Nc1ccc(O)cc1,.,.,-27.9%,.,.,.
COc1ccc(C(=O)CSc2ccc(-c3ccccc3)nn2)cc1,3.5%,?,-0.7%,?,2.1%,42.3%
COCCn1c(N/N=C(C)/C=C/c2ccccc2)nc2c1c(=O)[nH]c(=O)n2C,4.61µM*,.,.,.,-5.2%,-16.2%
CSc1nn(CC(=O)Nc2cc(C)ccc2C)c(N)c1S(=O)(=O)c1ccccc1,.,?,-24.2%,6.51µM*,.,.
Nc1nc(=S)[nH]c2c1C1(CCCCC1)Cc1ccccc1-2,15.2%,?,?,?,3.98µM*,2.24µM*
Cc1[nH]n(-c2ccccc2)c(=O)c1C=Nc1ccc(S(N)(=O)=O)cc1,-0.3%,1.8%,1.0%,2.9%,-2.8%,1.0%
Cn1c(N2CCN(C(=O)Nc3ccc(C(F)(F)F)cc3)CC2)nc2ccccc21,?,18.4µM*,-2.1%,20.6µM*,-25.9%,9.7%
Cc1cc(-c2nc(-c3ccc(S(=O)(=O)N4CCOCC4)cc3)cs2)ccc1F,.,.,-29.1%,.,.,.
Cc1ccccc1OCCNC(=O)c1ccccc1Sc1ccccc1C#N,-28.3%,-21.1%,4.6%,16.4µM*,7.6%,23.8%
CC(C)CC(=O)NC(=S)Nc1ccccc1C(F)(F)F,-10.0%,?,?,?,?,5.62µM*
Cc1cc(C)c(C#N)c(SCCS(=O)(=O)c2ccc(C(C)(C)C)cc2)n1,-1.6%,13µM*,24.0%,20.6µM*,2.2%,17.9%
CCc1nc2ccc(C(=O)Nc3ccc(OC)c(OC)c3)cn2c1N(CC)Cc1cccc(Br)c1,.,23.1µM*,13.4%,23.1µM*,.,.
COc1ccc(NC(=O)CSc2nc3ccncc3[nH]2)c(OC)c1,-1.0%,23.1µM*,-2.7%,9.2µM*,-5.6%,-9.6%
